# Measured values: ChEMBL document CHEMBL3988442, “University of Dundee, Small-Polar-MMV Screening Library” (2021)
# Screen size: about 66,000 compounds; about 960 (1.5%) showed an effect of 50% or more. This excerpt belongs to a sample that is enriched for strong results.
# Tested on: Trypanosoma brucei
# Experiment: Trypanosoma brucei 72 hour study
# Type: functional, organism-based
# Set-up: scale not given: in the data most compounds retested in dose-response had high values
smiles,measurement,setting,value
O=C(c1ccc(Cl)cc1-n1cnnn1)N1CCC2(CC1)OCCO2,Percent Effect,"30 µM, 30.03 µM",-30.99%
Cn1ccnc1NC[C@@H]1CCC[C@@H]2CN(Cc3cccnc3)C[C@@H]21.O=C(O)C(F)(F)F,Percent Effect,"30.3 µM, […]",-5.749%
CN1C[C@H](NC(=O)c2cscn2)[C@@H]2OCCC[C@@H]21.O=C(O)C(F)(F)F,Percent Effect,"30.3 µM, […]",-88.97%
COCCNC(=O)[C@@]12CCO[C@@H]1CCN(Cc1ccncc1)C2.O=C(O)C(F)(F)F.O=C(O)C(F)(F)F,Percent Effect,"30 µM, 30.03 µM",13.68%
c1ccc(CO[C@H]2C[C@@H]3CN(Cc4cccnc4)C[C@@H]3C2)cc1,Percent Effect,"30.3 µM, […]",51.09%
Cc1ncc(CN2C[C@H]3C[C@H](OCc4ccccc4)C[C@H]3C2)cn1,Percent Effect,"30.3 µM, […]",6.96%
c1ccc(CO[C@H]2C[C@@H]3CN(Cc4cncnc4)C[C@@H]3C2)cc1,Percent Effect,"30.3 µM, […]",-7.208%
CN(C)CCN1CCN(Cc2nccs2)Cc2cccnc21.O=C(O)C(F)(F)F.O=C(O)C(F)(F)F.O=C(O)C(F)(F)F,Percent Effect,"30.3 µM, […]",-78.15%
O=C(NCCc1ccccn1)[C@@]12CCO[C@@H]1CCN(C1CCC1)C2.O=C(O)C(F)(F)F.O=C(O)C(F)(F)F,Percent Effect,"30.3 µM, […]",7.888%
O=C(O)C(F)(F)F.O=C(O)C(F)(F)F.c1ccc(OCC2C[C@@H]3[C@@H](C2)OCCN3CC2CCOCC2)nc1 (some centres not stated),Percent Effect,"30.3 µM, […]",-46.45%
CCN1CCN(Cc2csc(C(C)C)n2)CC1,Percent Effect,"30.3 µM, […]",81.77%
CCN1CCN(Cc2nc(CC(C)C)no2)CC1,Percent Effect,10 µM,-12.44%
CC(C)c1nc(CC(=O)N2CCN(C)CC2c2ccccc2)cs1 (configuration not stated),Percent Effect,"30 µM, 30.03 µM",-91.57%
COCCCNc1c(C#N)c2c(c3nncn13)CN(C)CC2.Cl,Percent Effect,"30 µM, 30.03 µM",-37.83%
Cl.Cl.c1ccc(COC[C@H]2CCC[C@@]23CNCCO3)nc1,Percent Effect,"30.3 µM, […]",-51.33%
O=C(O)C(F)(F)F.O=C(O)C(F)(F)F.c1cnc(N2CCO[C@H]3CN(CC4CCOCC4)C[C@H]32)nc1,Percent Effect,"30.3 µM, […]",-91.37%
O=C(O)C(F)(F)F.c1cc(CN2CC[C@@H]3CN(c4cnccn4)C[C@@H]3C2)ccn1,Percent Effect,"30.3 µM, […]",-4.355%
COc1cc(CNC(C)Cn2ccnc2)cc2c1OCCO2 (configuration not stated),Percent Effect,"30.3 µM, […]",-9.51%
COc1cc(CNCC(O)c2ccccc2F)cc2c1OCO2 (configuration not stated),Percent Effect,"30.3 µM, […]",55.14%
COc1cc(CNC(C)Cn2cccn2)cc2c1OCCO2.Cl (configuration not stated),Percent Effect,"30.3 µM, […]",-12.29%
same,Percent Effect,"10 mM, 10 mM as filed; unlikely as a test dose",-15.19%
COc1cc(CNCC(O)c2ccc(F)cc2F)cc2c1OCO2 (configuration not stated),Percent Effect,"30.3 µM, […]",68.01%
Cc1nc(CN2CCN3C[C@H](Oc4cncnc4)C[C@H]3C2)cs1.O=C(O)C(F)(F)F.O=C(O)C(F)(F)F,Percent Effect,"30.3 µM, […]",-64.45%
Cc1cnc(N2CC3(CCN(Cc4cccnc4)C3)C2)nc1.O=C(O)C(F)(F)F.O=C(O)C(F)(F)F,Percent Effect,"30.3 µM, […]",-6.103%
O=C(O)C(F)(F)F.O=C(O)C(F)(F)F.c1cnc(N2CCN3C[C@H](Oc4cncnc4)C[C@H]3C2)nc1,Percent Effect,"30.3 µM, […]",-14.25%
CCN1CCc2c(cccc2NC(=O)CN(C)C2CCSC2)C1 (configuration not stated),Percent Effect,"30 µM, 30.03 µM",-20.21%
O=C(O)C(F)(F)F.c1cncc(CN2C[C@H]3CCC[C@@H](CNc4cnccn4)[C@H]3C2)c1,Percent Effect,"30.3 µM, […]",-2.256%
Cc1ccc(CN2CC[C@]3(C[C@H](OCc4ccccn4)CO3)C2)o1.O=C(O)C(F)(F)F.O=C(O)C(F)(F)F,Percent Effect,"30 µM, 30.03 µM",4.871%
O=C(c1ccc2c(c1)COC2)N1CCC(Nc2ccccc2)CC1,Percent Effect,"30 µM, 30.03 µM",15.22%
O=C(Cc1c[nH]c2ccccc12)N1CCC(Nc2ccccc2)CC1,Percent Effect,"30.3 µM, […]",-16.2%
O=C(c1cc2cc(F)ccc2[nH]1)N1CCC(Nc2ccc(F)cc2)CC1,Percent Effect,"30.3 µM, […]",86.11%
O=C(O)C(F)(F)F.O=C(O)C(F)(F)F.O=C(O)C(F)(F)F.c1cc(CN2CCO[C@H]3[C@H](OCCN4CCCC4)CC[C@@H]32)ccn1,Percent Effect,"30.3 µM, […]",-7.413%
C[C@H]1C[C@H]2CN(Cc3ccccn3)CC[C@@H]2O1.O=C(O)C(F)(F)F.O=C(O)C(F)(F)F,Percent Effect,"30 µM, 30.03 µM",-2.942%
CCOCCN1C[C@@H]2CCCO[C@@H]2[C@H](NC(=O)c2cnoc2C)C1.O=C(O)C(F)(F)F,Percent Effect,"30.3 µM, […]",-87.51%
O=C(Cc1csc(-c2ncccn2)n1)N1CCN2CCCCC2C1 (configuration not stated),Percent Effect,"30 µM, 30.03 µM",-4.944%
O=C(Cc1ccc(-n2cccn2)cc1)N1CCN2CCCCC2C1 (configuration not stated),Percent Effect,"30 µM, 30.03 µM",56.58%
O=C(c1csc(-c2ncccn2)n1)N1CCN2CCCCC2C1 (configuration not stated),Percent Effect,"30 µM, 30.03 µM",9.676%
CCS(=O)(=O)N1CCc2ccc(NC(=O)Nc3cccc(C#N)c3)cc21,Percent Effect,"30 µM, 30.03 µM",29.43%
O=C(O)C(F)(F)F.O=C(O)C(F)(F)F.O=C1CC[C@@H]2[C@@H](CCN2Cc2ccccn2)N1CC1CC1,Percent Effect,"30.3 µM, […]",9.459%
CC(N)Cc1ccccc1Sc1ccccc1.O=C(O)/C=C\C(=O)O (configuration not stated),Percent Effect,"30 µM, 30.03 µM",99.41%
CC(N)Cc1ccccc1Sc1ccc(O)cc1.CC(N)Cc1ccccc1Sc1ccc(O)cc1.O=C(O)C(=O)O (configuration not stated),Percent Effect,"30 µM, 30.03 µM",73.02%
CNC(C)Cc1ccccc1Sc1ccc(O)cc1.Cl (configuration not stated),Percent Effect,"30 µM, 30.03 µM",-13.84%
O=C(O)C(F)(F)F.O=C(O)C(F)(F)F.c1cncc(O[C@H]2CC[C@H]3[C@H]2OCCN3C2CCCC2)c1,Percent Effect,"30 µM, 30.03 µM",-21.55%
CN(C)[C@@H]1CN(C(=O)Cc2cccs2)[C@@H]2CCCO[C@H]12.O=C(O)C(F)(F)F,Percent Effect,"30.3 µM, […]",-91.09%
COCCN1CC[C@]2(CN(Cc3cccnc3)C[C@H]2C)C1=O.O=C(O)C(F)(F)F.O=C(O)C(F)(F)F,Percent Effect,"30.3 µM, […]",-47.24%
CN1C(Cn2cccn2)C[C@@H]2CN(Cc3cccnc3)CC[C@@H]21.O=C(O)C(F)(F)F.O=C(O)C(F)(F)F.O=C(O)C(F)(F)F.O=C(O)C(F)(F)F (some centres not stated),Percent Effect,"30.3 µM, […]",-14.63%
COCCN1CCO[C@@H]2CN(S(=O)(=O)c3cccnc3)C[C@@H]2C1.O=C(O)C(F)(F)F.O=C(O)C(F)(F)F,Percent Effect,"30.3 µM, […]",-14.72%
